DAX1 inh-1: DAX1 (NR0B1) inhibitors on StAR promoter, primary screen, cell-based, luminescence, SF-1 (NR5A1), full-length DAX-1. AID 652010, 2013. 370,000 tested, 1.1% active. HEK293T StAR-luciferase reporter, SF-1/DAX-1 repression relief. inhibition, % at 6.8 µM;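 active = inhibition above the mean over all tested compounds plus 3 SD, cut at about 3.6% in these data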;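 also: higher inhibition means more luminescence from relief of DAX-1 repression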
hcDAF12 agonist: H. contortus DAF-12 nuclear receptor activators, primary screen, cell-based, luminescence, HEK293, lit1-tk-luc reporter; HEK293 hcDAF-12 lit1-tk-luc reporter; 0% DMSO, 100% Δ7-dafachronic acid; activation, % at 6.8 µM; 370,000 tested, 1.4% active;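 active = activation above the mean of all tested compounds plus 3 SD, cut at about 5.5% in these data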
DAX1 inh-2: DAX1 (NR0B1) inhibitors, primary screen, cell-based, HEK293, Gal4-DAX1, luciferase luminescence. Nuclear receptor subfamily 0 group B member 1 (Homo sapiens), P51843. AID 504766, 2011. HEK293 Gal4-DAX1 luciferase reporter. 340,000 tested, 0.99% active. inhibition, % at 6.75 µM;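 active = inhibition above the mean over all tested compounds plus 3 SD, cut at about 4.2% in these data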;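 also: inhibition shows as a rise in luminescence from relieved DAX1 repression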
Target sequence (P51843 207-470 limits assumed): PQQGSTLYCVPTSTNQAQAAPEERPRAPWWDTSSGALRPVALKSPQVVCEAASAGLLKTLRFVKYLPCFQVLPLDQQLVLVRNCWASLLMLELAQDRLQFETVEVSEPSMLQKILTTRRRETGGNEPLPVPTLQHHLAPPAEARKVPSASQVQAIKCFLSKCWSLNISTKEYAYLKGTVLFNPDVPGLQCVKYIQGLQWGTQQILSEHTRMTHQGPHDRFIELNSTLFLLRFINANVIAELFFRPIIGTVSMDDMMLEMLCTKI
hgDAF-12 ag: H. glycines DAF-12 receptor agonists, primary screen, cell-based, luminescence, HEK293, GAL4 fusion, UAS-luciferase | HEK293 GAL4-hgDAF12 UAS-luciferase reporter, agonist luminescence; normalized to butyrate control | activation, % at 6.8 µM | 370,000 tested, 1.8% active | AID 687014, 2013 | Nuclear hormone receptor DAF-12 (Heterodera glycines), GAL4 fusion;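 active = activation above a cutoff set at the mean of all screened compounds plus 3 SD, cut at about 10% in these data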
ssDAF12 agonist: S. stercoralis DAF-12 nuclear receptor activators, primary screen, cell-based, luminescence, HEK293, GRIP1 co-expression, lit1-tk-luc; Nuclear hormone receptor DAF-12 (Strongyloides stercoralis); HEK293 ssDAF-12/GRIP1 lit1-tk-luc reporter; % of 3 µM dafachronic acid response; activation, % at 6.8 µM; 370,000 tested, 1% active;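 active = activation above the mean over all tested compounds plus 3 SD, cut at about 0.9% in these data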
A number is an active result; - = inactive; . = no result given; ! = not confirmed by another sample. This is a sample that favours compounds with a hit; in the whole collection about 4.1% have one here.

SMILES	DAX1 inh-1	hcDAF12 agonist	DAX1 inh-2	hgDAF-12 ag	ssDAF12 agonist
COC(=O)[C@]12C[C@H](CC(=O)N3CCOCC3)C(=O)N(CCC3=CCCCC3)C1=C[C@H](C(C)C)O[C@@H]2C1CC1	-	-	.	-	-
COc1ccc(/C=C/S(=O)(=O)NCc2ccccc2)c(CNC(=O)OC(C)(C)C)c1	-	-	.	-	-
CCc1ccc(N2CC34C=CC(O3)C(C(=O)OC(C)C)C4C2=O)cc1 (centres undefined)	-	-	-	-	-
Cc1ccc(-n2c(SC/C=C/c3ccccc3)nnc2-c2cccs2)cc1	-	-	.	-	-
COc1cc2cc(CN(C(=O)NC3CCCCC3)C3CCCC3)c(=O)[nH]c2cc1OC	-	-	-	-	-
O=C1Nc2ccccc2OC1CC(=O)N1CCN(c2cccc(C(F)(F)F)c2)CC1 (centres undefined)	-	-	-	-	-
N=C1SC(c2ccccc2)C(=O)N1c1ncc(Cc2ccccc2)s1 (centres undefined)	-	-	-	13	-
COc1ccc(NC(=O)CCSc2ccc(F)cc2)cc1	-	-	4.2	-	-
C=CCOC(=O)C1=C(C)NC(SCC(=O)NC(=O)OCC)=C(C#N)C1c1cccnc1 (centres undefined)	-	-	5.3!	-	-
COC(=O)C1=CN(c2ccc(OC)cc2)C(N)=C(C#N)C1c1ccccc1F (centres undefined)	3.8	-	.	-	-
CC(C)c1nc2ccccc2n1CC(O)COC1CCCCC1 (centres undefined)	-	-	6.6	-	-
O=C(NCC(=O)N1CCCC(C(F)(F)F)C1)c1ccccc1Br (centres undefined)	-	-	-	-	1.3
COc1ccc(CN(C)CC#Cc2ccccc2)c(OC)c1	-	-	.	-	-
CC(C)C(NC(=O)CN1C(=O)c2ccccc2S1(=O)=O)C(C)C	-	-	5.0	-	-
COc1ccc2c(c1)CN1C(=O)N(CCc3ccccc3)S(=O)(=O)CC21 (centres undefined)	-	-	.	-	-
O=C(Nc1cccc([N+](=O)[O-])c1)c1ccccc1	-	-	-	-	-
COc1cccc(NC(=O)c2ccccc2-c2ccccc2C(=O)O)c1	-	6.0	-	-	-
CSc1nnc(CCNC(=O)OC(C)(C)C)o1	-	-	4.5	-	-
CCOC(=O)[C@@]12CCC3=C1N(CCC3)C(=O)[C@H](CC(=O)NCCc1ccccc1OC)C2	-	-	.	-	0.9
COCC(=O)Nc1ccccc1-c1ccccc1	-	-	-	11	-
Fc1ccc(-c2nc3ccc(Cl)cn3c2Cc2ccccc2)cc1	-	-	-	-	-
O=C(NC1CCCC1)C(C1CC1)n1c(C2CC2)nc2ccccc21 (centres undefined)	-	-	.	-	1.6
Cc1c(NC2=C(Cl)C(=O)N(c3ccccc3Cl)C2=O)c(=O)n(-c2ccccc2)n1C	-	-	-	-	0.9
Cc1cc(C)c2c(N)c(C(=O)N/N=C/c3cccnc3)sc2n1	-	-	.	-	-
Cc1ccc(NCCC(=O)c2ccc(Cl)cc2)cc1C	-	-	-	-	-
SMILES	DAX1 inh-1	hcDAF12 agonist	DAX1 inh-2	hgDAF-12 ag	ssDAF12 agonist
C#CCSc1nnc(-c2ccc(C)cc2)o1	-	-	-	11	-
CCCCOc1ccc(-n2nc(C)cc2C)nn1	-	-	4.7	-	-
O=C(Cn1c(=O)[nH]c2ccsc2c1=O)NC1CCCCCC1	-	-	7.3	-	-
Cc1cccc(C(=O)Nc2nc3ccc(S(C)(=O)=O)cc3s2)c1	-	-	-	-	-
O=c1cc(N2CCc3ccccc32)[nH]c(=O)n1Cc1ccc(F)cc1	-	5.8	-	-	-
CCCCCCCCNS(=O)(=O)CC1NCc2cc(OC)ccc21 (centres undefined)	-	-	.	-	-
COc1cccc2cc(C(=O)N3CCCc4ccccc43)oc12	-	-	-	-	-
COc1ccc(N=Cc2nc(-c3ccccc3)oc2OC(=O)c2ccccc2)cc1	3.7	-	-	12	-
c1ccc(SCCCCNC2CCCC2)cc1	-	-	-	-	1.7
CN(C)CCN1CC(O)=C(c2nc3ccccc3s2)C1=N	-	-	4.8	-	-
O=S1(=O)c2ccc(N3CC[C@H](O)C3)cc2O[C@@H]2CCN1C2	-	-	.	-	-
COc1ccc(OC)c(NC(=O)NC2CCCCCCC2)c1	-	-	-	-	-
Cc1ccccc1-c1cc2c(c3c1ccn3C)C1CCC2O1 (centres undefined)	3.8	-	.	-	-
O=C1CC(c2ccc3c(c2)OCCO3)Oc2ccc([N+](=O)[O-])cc21 (centres undefined)	-	-	4.7	-	-
CCN1CCN(C(=O)c2cc(COc3ccc(C(C)=O)cc3OC)on2)CC1	-	-	-	12	-
OC(CN1CCOCC1)Cn1c2ccccc2c2ccccc21 (centres undefined)	-	-	-	-	-
CC(C)(N[C@@H](Cc1c[nH]c2ccccc12)C(=O)NCC(c1ccccc1)c1ccccc1)C(=O)NC1CCCCC1	.	-	.	-	-
CCCOc1ccc(-c2cn3ccccc3n2)cc1[N+](=O)[O-]	-	-	-	11.9	-
O=C(NC1CCCC1)c1ccc2c(c1)S(=O)(=O)c1ccccc1C2=O	-	-	-	-	-
O=C(N/N=C/c1ccccc1)c1ccco1	-	-	5.8	-	-
Cc1cccc(NC(=O)Nc2ccccc2C(=O)N2CCCC2)c1	-	-	.	-	-
Cc1ccccc1S(=O)(=O)Nc1nc2ccccc2nc1Cl	-	-	-	-	-
Cc1ccc(-c2nnc(SCC(=O)N3CCCC3)o2)cc1	-	-	-	-	-
CCCn1c(CCC(=O)O)nc2cc(S(=O)(=O)N(CC)CC)ccc21	-	-	-	-	-
CCN(CC)S(=O)(=O)c1ccc(-c2nnc(SCC(N)=O)n2CC)cc1	-	-	-	-	-

Screening data as filed in PubChem.
